A selection: hits, their analogues and other compounds. The true share with any hit is near 10%.
3T3 cytotox – cytotoxic compounds in NIH 3T3 cells. NIH 3T3 viability, CellTiter-Glo ATP luminescence, 48-72 h. Potency, µM (series often up to 96.7 µM), without a hit: at the top dose activity change, negative = cytotoxicity, most hits filed as inhibitors. 94,000 compounds, 4.3% hits. AID 1345082; note: nearly all actives have a fitted effect of over 55% in size
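Cytotoxicity is measured as loss of cellular ATP: NIH 3T3 cells (400/well) are exposed to compound for 48 or 72 hr at 37 °C, then CellTiter-Glo luminescence is imaged after 10 min at room temperature.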
GPT2 inh – blocks human glutamate pyruvate transaminase 2 | Q8TD30 | Recombinant GPT2, coupled pyruvate oxidase/HRP Amplex Red fluorescence | Potency, µM (doses to about 57.7 µM), without a hit: at the highest dose activity change, negative = inhibition, hits mostly inhibitors | 100,000 compounds, 0.25% hits | AID 1671188; note: nearly all actives have a fitted effect of over 60% in size
Target sequence (Q8TD30 whole entry, looked up): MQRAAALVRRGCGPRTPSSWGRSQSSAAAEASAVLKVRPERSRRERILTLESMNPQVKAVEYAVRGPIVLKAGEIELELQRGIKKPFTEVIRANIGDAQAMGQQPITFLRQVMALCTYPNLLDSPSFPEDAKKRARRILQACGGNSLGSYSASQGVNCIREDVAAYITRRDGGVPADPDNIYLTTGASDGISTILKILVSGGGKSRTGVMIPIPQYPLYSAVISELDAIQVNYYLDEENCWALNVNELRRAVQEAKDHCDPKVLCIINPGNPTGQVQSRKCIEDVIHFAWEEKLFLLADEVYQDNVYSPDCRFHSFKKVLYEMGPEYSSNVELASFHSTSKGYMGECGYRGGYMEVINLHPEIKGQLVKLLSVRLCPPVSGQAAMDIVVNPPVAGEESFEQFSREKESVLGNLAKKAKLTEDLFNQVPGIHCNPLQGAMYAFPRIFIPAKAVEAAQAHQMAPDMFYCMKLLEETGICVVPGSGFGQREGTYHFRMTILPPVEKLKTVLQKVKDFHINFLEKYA
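Fluorescence of coupled pyruvate oxidase/HRP/Amplex Red system (50uM Amplex, 30 min, dark) reports pyruvate formed by GPT2. Enzyme reaction: 10ng/uL GPT2, 2mM L-alanine, 250uM a-KG, 30 min room temperature, pH 7.5; 50uM AOA control.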
Luciferase inh – inhibitors of firefly (Photinus pyralis) luciferase; P08659; purified P. pyralis luciferase, luminescence, biochemical; Potency, µM (series often up to 115 µM), most hits filed as inhibitors; 76,000 compounds, 2.5% hits; note: nearly all actives have a fitted effect of over 65% in size
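Luminescence read by CCD imager after adding enzyme (10nM final) to wells holding compound, titrated in qHTS. Substrates 10uM each D-luciferin and ATP; buffer 50mM Tris acetate pH 7.5, 10mM Mg acetate, Tween-20, BSA.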
HEK293 tox – kills HEK 293 cells. HEK 293 viability, ATP luminescence (CellTiter-Glo), 48-72 h. Potency, µM (top dose mostly 115 µM), without a hit: top-dose activity change, negative = cytotoxicity, actives largely listed as inhibitors. 94,000 compounds, 6.6% hits; note: nearly all actives have a fitted effect of over 60% in size
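Read-out: CellTiter-Glo ATP luminescence. Cells: HEK 293, 250 cells/well. Exposure: 48 or 72 hr, 37 degree Celsius.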
NPR1 antag – antagonists of human natriuretic peptide receptor Npr1; P16066; Potency, µM (highest dose often 46.3 µM), for the others: at the highest dose activity change, negative = inhibition, most hits filed as inhibitors; 76,000 compounds, 1.6% hits; HEK293 hNpr1 GloSensor cGMP, ANP-stimulated luminescence; calls by dose curve; note: nearly all actives have a fitted effect of over 60% in size
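HEK293 cells stably expressing human Npr1 and cGMP GloSensor pGS-40F, loaded 2 h with 2% GloSensor reagent, given compound 30 min at room temperature. Luminescence read before and 20 min after 0.1 nM hNppA.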
The depositor's hits bear a star; ! = not active in a repeat; [ ] = dose if it differs, or a comment. Unless noted, calls come from the whole dose curve; as a rule, active = well fitted curve in the direction sought with a large enough effect; inconclusive = small, poorly fitted or top-dose-only effect, or another doubt; inactive = no such curve, though single readings can be large; an effect the other way counts as inactive or inconclusive. % is set by controls: 0 for no effect and ±100 for the full control effect; potency is the fitted concentration of half-maximal effect.

O[C@@H]1C[C@@H](c2nc(-c3ccc(C(F)(F)F)cc3)no2)N(Cc2cccc(OC(F)(F)F)c2)C1 was read as 3T3 cytotox inconclusive, GPT2 inh -7%, Luciferase inh 35µM*, HEK293 tox 79µM* and NPR1 antag 2%.
`Cc1ccccc1C(=O)N1CCCN(c2cc(-c3ccc(F)cc3)[nH]n2)CC1` gave 3T3 cytotox -22%, GPT2 inh -26%, Luciferase inh inactive, HEK293 tox inconclusive and NPR1 antag -3%.
`O=C(c1ccc(C(F)(F)F)cc1)N1CCN(C(=O)c2nc3cccnc3n(C3CCCC3)c2=O)CC1` gave 3T3 cytotox inconclusive, GPT2 inh 2% and HEK293 tox -22%.
`CCOc1ccc(CC(=O)N2CCC(Cc3nc(C(C)C)no3)CC2)cc1` gave 3T3 cytotox -28%, GPT2 inh inactive, Luciferase inh inactive, HEK293 tox inconclusive and NPR1 antag -15%.
`Cc1nn(-c2ccc(C(C)(C)C)cc2)c(C)c1[C@@H]1C=C[C@@H](NC(=O)NCc2ccccc2)C1` gave 3T3 cytotox inconclusive, GPT2 inh 3%[88.5 µM], Luciferase inh inconclusive, HEK293 tox 28µM* and NPR1 antag 18µM*.
For O=C1COc2ccc(-c3ccccc3)nc2CN1Cc1ccccc1 the results were 3T3 cytotox inconclusive, GPT2 inh inactive, Luciferase inh inactive, HEK293 tox 112µM* and NPR1 antag -16%[70.6 µM].
For CC(C)[C@@H]1CN(C(=O)c2cc(N3CCCCC3)ccc2Cl)C[C@H]1N(C)C the results were 3T3 cytotox inconclusive, GPT2 inh -21%, Luciferase inh inactive, HEK293 tox 40µM* and NPR1 antag 0%.
Screening COc1ccc2[nH]c3c(c2c1)CCNC31CCN(C(=O)C2CCCC2)CC1 returned 3T3 cytotox inconclusive, GPT2 inh -12%, Luciferase inh inactive, HEK293 tox inconclusive and NPR1 antag 3%.
COc1ccc(-c2cc(N3CCC(NC(=O)c4ccc(N(C)C)cc4)CC3)n[nH]2)cc1 was read as 3T3 cytotox inactive, GPT2 inh inactive, Luciferase inh inactive, HEK293 tox 1% and NPR1 antag -6%.
For O=C(NCCc1ccc(Cl)cc1)c1cn2cc(-c3ccccc3)sc2n1 the results were 3T3 cytotox -3%, GPT2 inh inactive and HEK293 tox 4%.
CN(CCC(O)c1ccccc1)c1nccc(-c2cccnc2)n1 (centres undefined) was read as 3T3 cytotox inconclusive, GPT2 inh -9%, Luciferase inh inactive, HEK293 tox 32µM* and NPR1 antag 4%.
COc1cccc(-c2cccc(C(=O)N3CCN(C(=O)c4ccc(C(F)(F)F)cc4)CC3)c2)c1 was read as 3T3 cytotox inconclusive, GPT2 inh 3% and HEK293 tox inconclusive.
COc1ccc(-c2cnc3n[nH]c(-c4sccc4C)c3n2)cc1OC was read as 3T3 cytotox inconclusive, GPT2 inh 2%[88.5 µM], Luciferase inh inactive, HEK293 tox 63µM* and NPR1 antag -9%[70.6 µM].
`Cc1ccc(NC(=O)CN2C(=O)NC(c3ccc(Cl)cc3)C3=C2COC3=O)cc1Cl` (centres undefined) gave 3T3 cytotox 28µM*, GPT2 inh inactive, Luciferase inh inconclusive, HEK293 tox 32µM* and NPR1 antag inconclusive.
Cc1nn2c(c1-c1ccccc1OCc1ccccc1)N(C(=O)C1CCC1)CCC2 was read as 3T3 cytotox inconclusive, GPT2 inh -8%[88.5 µM], Luciferase inh inactive, HEK293 tox 40µM* and NPR1 antag 1%[70.6 µM].
`CC(=O)NC1(C)CN(Cc2ccc(-c3cccc(F)c3)s2)C1` gave 3T3 cytotox inconclusive, GPT2 inh inactive, Luciferase inh inconclusive, HEK293 tox inconclusive and NPR1 antag -2%[70.6 µM].
`COCCn1nc2n(c1=O)CCC1(CC2)CCN(C(=O)CCc2c(C)nn(C)c2C)CC1` gave 3T3 cytotox -6%, GPT2 inh -14% and HEK293 tox inactive.
Screening O=C(c1ccncc1)N1CCC2(CC1)CC(N(C(=O)c1ccccc1)C1CC1)CCO2 (centres undefined) returned 3T3 cytotox -27%, GPT2 inh inactive, Luciferase inh inactive, HEK293 tox -29% and NPR1 antag -2%.
CCN(CCNC(=O)CCc1cc2cc(OC)ccc2[nH]c1=O)Cc1ccccc1 was read as 3T3 cytotox 0%, GPT2 inh inactive, Luciferase inh inactive, HEK293 tox -3% and NPR1 antag -1%.
CCCC(=O)N1Cc2ccccc2CC2(CCCN(C)C2)C1 (centres undefined) was read as 3T3 cytotox inconclusive, GPT2 inh inactive and HEK293 tox 89µM*.
COc1ccc(C(=O)NC2CCN(c3cc(-c4ccc(Cl)cc4)[nH]n3)C2)c(OC)c1 (centres undefined) was read as 3T3 cytotox 35µM*, GPT2 inh inconclusive, Luciferase inh inactive, HEK293 tox 45µM* and NPR1 antag -27%.
For Cn1ccc2c(C(=O)NCc3cccnc3)nc(-c3ccc(CO)cc3)cc21 the results were 3T3 cytotox 45µM*, GPT2 inh -4%[88.5 µM], Luciferase inh inactive, HEK293 tox -2%[172 µM] and NPR1 antag 0%[70.6 µM].
`CC(C)CCN1CCC2(CC1)OC(=O)N(Cc1ccc(O)cc1)C2(C)c1ccccc1` (centres undefined) gave 3T3 cytotox 89µM*, GPT2 inh -8%[88.5 µM], Luciferase inh inactive, HEK293 tox inconclusive and NPR1 antag -17%[70.6 µM].
`CNC(=O)c1cc(C2CC2)nc2c1c(C1CCN(C(=O)N(C)C)C1)nn2C` (centres undefined) gave 3T3 cytotox -1% and HEK293 tox -1%.
For O=C(NCC1CCOCC1)c1cnc2n[nH]c(-c3ccccc3)c2n1 the results were 3T3 cytotox 79µM*, GPT2 inh 2%[88.5 µM], Luciferase inh inactive, HEK293 tox inconclusive and NPR1 antag 4%[70.6 µM].
`Cc1nn(-c2ccccc2)c2c1C(C)N(CC1CN(C(=O)c3ccccc3Cl)C1)C2=O` (centres undefined) gave 3T3 cytotox inconclusive and HEK293 tox 50µM*.
For O=C(NCCc1ccc(Cl)cc1)C1CN(c2cccc(Cl)c2)C(=O)N1 (centres undefined) the results were 3T3 cytotox 35µM*!, GPT2 inh inactive, Luciferase inh inactive, HEK293 tox inconclusive and NPR1 antag 8%.
O=C1N(CC2CCC2)CCCC1(O)CNCC1CCCCC1 (centres undefined) was read as 3T3 cytotox -21%, GPT2 inh inactive, Luciferase inh inactive, HEK293 tox -12% and NPR1 antag -1%.
OCC1(Cc2cccc(Cl)c2)CCCNC1 (centres undefined) was read as 3T3 cytotox -7%, GPT2 inh inactive, Luciferase inh inactive, HEK293 tox 0% and NPR1 antag 5%.
`Cn1ccnc1-c1cn(CC2(c3ccccc3F)CCCC2)nn1` gave 3T3 cytotox inconclusive, GPT2 inh inconclusive, Luciferase inh inactive, HEK293 tox inconclusive and NPR1 antag -10%.
Screening COc1ccccc1-c1nnc2ccc(C(=O)NCc3cccs3)cn12 returned 3T3 cytotox -22%, GPT2 inh 2% and HEK293 tox -12%.
COc1ccc(-c2cc3c(=O)n(CCNC(=O)Cc4ccsc4)ccn3n2)cc1 was read as 3T3 cytotox inconclusive, GPT2 inh inconclusive, Luciferase inh 11µM*, HEK293 tox inconclusive and NPR1 antag -21%.
